TDP1 cell noCPT: qHTS for Inhibitors of human tyrosyl-DNA phosphodiesterase 1 (TDP1): qHTS in cells in absence of CPT; actives 15% (n = 420,000); DT40 Tdp1-/- hTDP1 cells, no CPT, ATP luminescence, 48 h; Potency, µM (series often up to 46.2 µM), usual class: inhibitors; note: nearly all actives have a fitted effect of over 55% in size
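Seeded 400 DT40-hTDP1 cells/well (vehicle DMSO, no 20 nM CPT); pinned compounds; ≥48 hr at 37 °C; CellTiter-Glo luminescence as viability measure.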
TGFb inhibitor: blocks TGF-b signaling | actives 1.2% (n = 410,000) | Potency, µM (top dose mostly 46.1 µM), actives largely listed as inhibitors | HepG2 CAGA-GFP TGF-b/SMAD3 reporter, GFP fluorescence, 18 h; TGF-beta stimulated, 500 pg/mL final; note: nearly all actives have a fitted effect of over 65% in size
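Per well, imaged GFP fluorescence of HEPG2 CAGA-GFP cells gives the signal; cells get compound, then TGF-beta (500 pg/mL final), 18 h at 37 degrees C; %Activity versus -TGF-beta and +DMSO controls.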
TDP1 cell CPT: growth inhibition of DT40 Tdp1-/-;hTDP1 cells with camptothecin (screen for TDP1 inhibitors) | actives 12% (n = 420,000) | Potency, µM (top dose mostly 46.2 µM), actives largely listed as inhibitors | chicken DT40 Tdp1-/-;hTDP1 cells + 20 nM CPT, ATP luminescence, 48 h; note: nearly all actives have a fitted effect of over 55% in size
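Cell growth measured by CellTiter-Glo luminescence after a minimum 48 h, 37 C compound exposure with 20 nM CPT in Tdp1-knockout DT40 cells stably expressing hTDP1, seeded 400/well; qHTS titration format.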
S-ASM inh: blocks human secretory acid sphingomyelinase. placental ASM, HMU-PC fluorogenic substrate, 60 min. P17405. AID 504937. actives 0.006% (n = 340,000). Potency, µM (highest dose often 57.5 µM), usual class: inhibitors
Target sequence (P17405 47-631 limits assumed): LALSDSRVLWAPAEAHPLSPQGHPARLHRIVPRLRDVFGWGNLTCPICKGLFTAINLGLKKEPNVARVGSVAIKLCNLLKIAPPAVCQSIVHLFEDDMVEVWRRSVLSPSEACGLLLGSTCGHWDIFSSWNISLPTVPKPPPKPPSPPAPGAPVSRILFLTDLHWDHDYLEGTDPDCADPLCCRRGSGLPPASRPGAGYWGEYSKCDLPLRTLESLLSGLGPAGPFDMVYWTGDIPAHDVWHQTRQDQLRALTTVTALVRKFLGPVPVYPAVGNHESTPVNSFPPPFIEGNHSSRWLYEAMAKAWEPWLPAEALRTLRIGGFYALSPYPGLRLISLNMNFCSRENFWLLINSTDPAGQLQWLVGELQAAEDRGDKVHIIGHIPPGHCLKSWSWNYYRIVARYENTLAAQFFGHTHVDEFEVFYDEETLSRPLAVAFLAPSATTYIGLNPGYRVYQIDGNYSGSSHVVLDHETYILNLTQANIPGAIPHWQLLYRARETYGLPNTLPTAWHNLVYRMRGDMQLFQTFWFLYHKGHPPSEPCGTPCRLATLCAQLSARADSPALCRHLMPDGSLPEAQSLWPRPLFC
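HMU-PC0 cleavage (9 uM final) by human placental ASM, 60 min at 37 °C following 10 min compound exposure at RT; stopped at pH 10, fluorescence Ex 386/Em 447 nm.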
IL-1B inflam inh: inflammasome signaling inhibition, IL-1 beta readout; THP-1 LPS/ATP IL-1B secretion, AlphaLISA, 16 h; stronger effect = lower value; activity change, % at 57.5 µM; actives 4.7% (n = 360,000); AID 743279; in the data active = activity change below about -50%; inconclusive = mostly about -30% to -49%
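THP-1 cells pretreated 1 hr with compounds (up to 57.5 uM final), then stimulated with LPS (250 ng/mL final) plus ATP (1.25 mM final); secreted IL-1B measured by AlphaLISA after 16 hr, decreased signal indicating inhibition.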
HepG2 viability: HepG2 cytotoxicity, counter-screen for TGF-b inhibitors. actives 0.76% (n = 410,000). Potency, µM (doses to about 46.1 µM), actives largely listed as cytotoxic. HepG2 CAGA-GFP viability, ATP luminescence, 18 h
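HepG2 CAGA-GFP cells (1000/well, DMEM with 1% FBS) received compound, then TGF-beta at 500 pg/mL final, and were incubated 18 hours at 37 degrees C. Viability was read by CellTiter-Glo luminescence. Media-only wells were set as complete cell-killing and DMSO as no toxicity.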
Numbers stand for hits. Sampled rows, rich in hits. Any-hit rate of the full collection: about 19%. Unless noted, calls come from the whole dose curve; as a rule, active = well fitted curve in the direction sought with a large enough effect; inconclusive = small, poorly fitted or top-dose-only effect, or another doubt; inactive = no such curve, though single readings can be large; an effect the other way counts as inactive or inconclusive.

Results for Cc1ccc2nc(NC(=S)NC(=O)c3ccco3)sc2c1 ?
TDP1 cell noCPT: 3.26µM; TGFb inhibitor: inactive; TDP1 cell CPT: 5.17µM; S-ASM inh: inactive; IL-1B inflam inh: inactive; HepG2 viability: inactive

What do the screens show for `COc1ccc(N(CC(=O)NCC(C)C)S(=O)(=O)c2ccccc2)cc1`?
TDP1 cell noCPT: inactive; TGFb inhibitor: inactive; TDP1 cell CPT: inactive; S-ASM inh: inactive; IL-1B inflam inh: inactive; HepG2 viability: inactive

How did CCN(Cc1ccccc1)C(c1cccs1)c1nnnn1C1CCCCC1 (stereo not drawn) do in these assays?
TDP1 cell noCPT: 29.1µM; TGFb inhibitor: inconclusive; TDP1 cell CPT: inconclusive; S-ASM inh: inactive; IL-1B inflam inh: inactive; HepG2 viability: inactive

Results for CCCCN1CCNC[C@@H]1c1ccccc1 ?
TDP1 cell noCPT: inactive; TGFb inhibitor: inactive; TDP1 cell CPT: inactive; S-ASM inh: inactive; IL-1B inflam inh: inactive; HepG2 viability: inactive

Results for CCOc1cc(CNc2ncc(-c3ccc(OC)cc3)n2C)ccc1O ?
TDP1 cell noCPT: 18µM; TGFb inhibitor: inactive; TDP1 cell CPT: inconclusive; S-ASM inh: inactive; IL-1B inflam inh: inactive; HepG2 viability: inactive

What do the screens show for `COC(=O)c1ccc(C2C(C#N)=C(N)Oc3cc(N)ccc32)cc1` (stereo not drawn)?
TDP1 cell noCPT: inactive; TGFb inhibitor: inactive; TDP1 cell CPT: 0.92µM; S-ASM inh: inactive; IL-1B inflam inh: inactive; HepG2 viability: inactive

What do the screens show for `Cc1cccc(OCC(=O)Nc2ccc(C(=O)OCc3cc(=O)n4nc(C5CC5)sc4n3)cc2)c1`?
TDP1 cell noCPT: inactive; TGFb inhibitor: inactive; TDP1 cell CPT: inactive; HepG2 viability: inactive

Results for COCCNC(=O)CCc1c(C)nc2c(c(C)nn2-c2ccc(C)cc2)c1C ?
TDP1 cell noCPT: 18.4µM; TGFb inhibitor: inactive; TDP1 cell CPT: inconclusive; S-ASM inh: inactive; IL-1B inflam inh: inactive; HepG2 viability: inactive

What do the screens show for `Cc1[nH]c(=O)[nH]c(=O)c1Sc1ccccc1[N+](=O)[O-]`?
TDP1 cell noCPT: inactive; TGFb inhibitor: inactive; TDP1 cell CPT: inactive; S-ASM inh: inactive; IL-1B inflam inh: inactive; HepG2 viability: inactive

What do the screens show for `O=C(Nc1ccc(F)cc1)c1cc(-c2ccccn2)nc2c(Cl)cccc12`?
TDP1 cell noCPT: inactive; TGFb inhibitor: inactive; TDP1 cell CPT: inconclusive; S-ASM inh: inactive; IL-1B inflam inh: inactive; HepG2 viability: inactive

What do the screens show for `Cc1cc(C(=O)NCCc2ccc(Cl)cc2)c2ccccc2n1`?
TDP1 cell noCPT: inconclusive; TGFb inhibitor: inactive; TDP1 cell CPT: inactive; S-ASM inh: inactive; IL-1B inflam inh: inactive; HepG2 viability: inactive

What do the screens show for `O=C(Cn1ncc(Cl)c(Cl)c1=O)NCC1CCCCC1`?
TDP1 cell noCPT: 1.8µM; TGFb inhibitor: inconclusive; TDP1 cell CPT: 2.6µM; S-ASM inh: inactive; IL-1B inflam inh: -103; HepG2 viability: inactive

Results for COc1cc(OC)cc(C(=O)NCC(=O)OCc2cc(=O)oc3cc(OC)ccc23)c1 ?
TDP1 cell noCPT: inactive; TGFb inhibitor: inactive; TDP1 cell CPT: inactive; S-ASM inh: inactive; IL-1B inflam inh: inactive; HepG2 viability: inactive

How did Cc1sc2ncnc(Sc3ccccc3C(=O)Nc3ccccc3Cl)c2c1C do in these assays?
TDP1 cell noCPT: 18µM; TGFb inhibitor: inconclusive; TDP1 cell CPT: 23µM; S-ASM inh: inactive; IL-1B inflam inh: inactive; HepG2 viability: inactive

How did COc1ccc(-n2c(-c3ccc(Br)cc3)c[n+]3c2CCc2ccccc2-3)cc1 do in these assays?
TDP1 cell noCPT: 0.92µM; TGFb inhibitor: inconclusive; TDP1 cell CPT: 1.6µM; S-ASM inh: inactive; IL-1B inflam inh: -59; HepG2 viability: inactive

How did Cn1cnc(S(=O)(=O)N2CCCC(C(=O)Nc3ccc(OC(F)(F)F)cc3)C2)c1 (stereo not drawn) do in these assays?
TDP1 cell noCPT: inconclusive; TGFb inhibitor: inactive; TDP1 cell CPT: inconclusive; HepG2 viability: inactive

What do the screens show for `CC1CCN(CC(O)COc2ccc(OCC(O)CN3CCC(C)CC3)cc2)CC1` (stereo not drawn)?
TDP1 cell noCPT: inconclusive; TGFb inhibitor: inactive; TDP1 cell CPT: inconclusive; S-ASM inh: inactive; IL-1B inflam inh: inactive; HepG2 viability: inactive

What do the screens show for `CC(C)c1ccc(NC(=O)C2C3C=CC4(O3)C2C(=O)N(CCCN2CCOCC2)C4C(=O)NC2CCCCC2)cc1` (stereo not drawn)?
TDP1 cell noCPT: inactive; TGFb inhibitor: inactive; TDP1 cell CPT: inactive; S-ASM inh: inactive; IL-1B inflam inh: inactive; HepG2 viability: inactive

Results for Cc1cccc(C)c1-n1nnnc1C(c1ccnc2ccccc12)N1CCCC1 (stereo not drawn) ?
TDP1 cell noCPT: inconclusive; TDP1 cell CPT: inconclusive; IL-1B inflam inh: inactive

How did NS(=O)(=O)c1ccc(CCNC(=O)c2ccc3c(c2)N(Cc2ccccc2)CCS3)cc1 do in these assays?
TDP1 cell noCPT: inactive; TGFb inhibitor: inactive; TDP1 cell CPT: inactive; S-ASM inh: inactive; IL-1B inflam inh: inactive; HepG2 viability: inactive

What do the screens show for `CCN(CC)C(=O)C(=O)c1cc(C)n(-c2ccc(F)cc2)c1C`?
TDP1 cell noCPT: inactive; TGFb inhibitor: inactive; TDP1 cell CPT: inactive; S-ASM inh: inactive; IL-1B inflam inh: inactive; HepG2 viability: inactive

How did Cc1c(/C=N/NC(N)=O)c2ccccn2c1C(=O)c1ccc(F)cc1 do in these assays?
TDP1 cell noCPT: 9.2µM; TGFb inhibitor: inactive; TDP1 cell CPT: inconclusive; S-ASM inh: inactive; IL-1B inflam inh: -70; HepG2 viability: inactive

What do the screens show for `COc1ccc(CCNC(=O)c2ccc3c(c2)N(Cc2ccc(F)cc2)C(=O)c2ccccc2S3(=O)=O)cc1OC`?
TDP1 cell noCPT: 12µM; TDP1 cell CPT: inconclusive; HepG2 viability: inactive

Results for CCCn1nnc(NC(=S)NC(=O)Cc2ccccc2)n1 ?
TDP1 cell noCPT: 23µM; TGFb inhibitor: inconclusive; TDP1 cell CPT: inconclusive; S-ASM inh: inactive; IL-1B inflam inh: inactive; HepG2 viability: inactive

How did Cc1ccc(C)c(CSc2nc3[nH]ncc3c(=O)[nH]2)c1 do in these assays?
TDP1 cell noCPT: 1µM; TGFb inhibitor: inactive; TDP1 cell CPT: 2.6µM; S-ASM inh: inactive; IL-1B inflam inh: inactive; HepG2 viability: inactive

What do the screens show for `O=C(Nc1ccc2c(c1)OCCO2)C(C1CC1)N1CCN(c2ccc(F)cc2)CC1` (stereo not drawn)?
TDP1 cell noCPT: inconclusive; TGFb inhibitor: inactive; TDP1 cell CPT: inconclusive; IL-1B inflam inh: inactive; HepG2 viability: inactive
